Results as given in the OligoGym collection.
Note: reference of the scale not given here.

The sequences below were run against WNT16 (assay: pooled miR-30 sensor sort-seq; sequence = guide strand). Conditions: shRNA.
TTTACATTAAAATACATCCTTA was tested, and the sensor-assay potency score (higher = more potent) was -0.353. With TCTACTGACATCAACTTGGCGA the sensor-assay potency score (higher = more potent) was -0.481. TAACTTTTCAACATCTTCTATC gave a sensor-assay potency score (higher = more potent) of -0.48.

These sequences were tested against WNT4 in the same assay as above. Conditions: shRNA.
Work on TTGTCAGAGCATCCTGACCACT yielded a sensor-assay potency score (higher = more potent) of -1.18. TCGAGTGTGGAGCAGTTCCAGC was tested, and the sensor-assay potency score (higher = more potent) was -1.25. TGCACTGTCCTGTCACAGCCGC was tested, and the sensor-assay potency score (higher = more potent) was -1.01. For TTGCGTGGCACCAGTGCCCTGG, the sensor-assay potency score (higher = more potent) was -0.464. TACACCAGGTCCTCATCTGTGT gave a sensor-assay potency score (higher = more potent) of -0.668. ATGACTTCCAGGTTCCGCTTGC was tested, and the sensor-assay potency score (higher = more potent) was -0.442. With AAGGAGTCGAGTGTGGAGCAGT the sensor-assay potency score (higher = more potent) was -0.667. In the case of TTGCACATCTGCACCTGCCTCT, the sensor-assay potency score (higher = more potent) is reported as 0.262. Work on TTTCTCGCACGTCTCCTCCTCT yielded a sensor-assay potency score (higher = more potent) of -0.548. With TGGAATTTGCAGCTGCAGCGTT the sensor-assay potency score (higher = more potent) was -0.943. TTGAACTGTGCGTTGCGTGGCA showed a sensor-assay potency score (higher = more potent) of 0.0724. Sequence TTGGACGTCTTGTTGCATGTGC has a sensor-assay potency score (higher = more potent) of 0.653.

The sequences below were run against WRAP73 in the same assay as above. Conditions: shRNA.
In the case of TACATATTTACAAAAATGCTTT, the sensor-assay potency score (higher = more potent) is reported as -1.06. TTGCTCTGTCGGTAACAGGTTT was tested, and the sensor-assay potency score (higher = more potent) was -1.05. TTTCGGGTTTGCTCTGTCGGTA gave a sensor-assay potency score (higher = more potent) of -0.96. Work on TTGGGAATGTTGTCGTTCCTTG yielded a sensor-assay potency score (higher = more potent) of -0.237. In the case of TATTTACTCTCTGAGCTCGGGA, the sensor-assay potency score (higher = more potent) is reported as -0.387. TTGCTGAGGAGGGCCATCGAGT showed a sensor-assay potency score (higher = more potent) of -1.36. TTCGGGTTTGCTCTGTCGGTAA was tested, and the sensor-assay potency score (higher = more potent) was -0.662. TTATACACCACTATCTTGGGAT gave a sensor-assay potency score (higher = more potent) of 0.881. TAATCTTTGCAGTCGCGCCGTT was tested, and the sensor-assay potency score (higher = more potent) was -0.556. With TACGTGGACAACAACCGGCCAT the sensor-assay potency score (higher = more potent) was -0.35. TAACAGGTTTCAGTGTCTGTAA was tested, and the sensor-assay potency score (higher = more potent) was -0.596. Work on TTGTGCACAAGGACCAGACGGT yielded a sensor-assay potency score (higher = more potent) of 0.172.

What follows are sequences tested against WRB in the same assay as above. Conditions: shRNA.
TTGAGCTTATCCGTCATCTTGT showed a sensor-assay potency score (higher = more potent) of 0.602. In the case of TACTATACAACTCTTGCTCAAC, the sensor-assay potency score (higher = more potent) is reported as -0.82. Work on TCACATTTCGTACAGATCGAGG yielded a sensor-assay potency score (higher = more potent) of -1.13. TCGTCCATCATGTTGACTGTGG showed a sensor-assay potency score (higher = more potent) of -0.317. TAGTGTTGTTCTTTTAACCATA gave a sensor-assay potency score (higher = more potent) of -0.891. Sequence TTGCATCCAAACACGAAGCTGA has a sensor-assay potency score (higher = more potent) of 0.58. TTGGCTAATTGAGCTGTCCGAG gave a sensor-assay potency score (higher = more potent) of -0.552. In the case of TTAAATACAAAACACAAGTTGA, the sensor-assay potency score (higher = more potent) is reported as -0.499. TTACAGACTAAAATCCAACAGG was tested, and the sensor-assay potency score (higher = more potent) was -0.429. For TTATCTTGGCTAATTGAGCTGT, the sensor-assay potency score (higher = more potent) was -0.0399. Sequence ATATCTGGCAAACTCGTCCATC has a sensor-assay potency score (higher = more potent) of -0.952. TAATACTATACAACTCTTGCTC was tested, and the sensor-assay potency score (higher = more potent) was 0.423.
